biological target: ACOT6; assay: pooled miR-30 sensor sort-seq; sequence = guide strand; settings: shRNA
Further: reference of the scale not given here.

Row | Sequence | sensor-assay potency score (higher = more potent)
1 | AATACTAGGACCTTTCACCTTT | 0.28
2 | TTACTTTTCCTAGATCATCGAC | -0.0892
3 | TAATGTAGAGGAGCTACTGTGT | 0.0472
4 | TTTCCCATGAGCTTGTAGCCTT | -0.268
5 | TTAGGAATAATCATATCCTTGT | 0.922

biological target: ACRV1; assay: as above; settings: shRNA

Row | Sequence | sensor-assay potency score (higher = more potent)
6 | ATCTTCTTTAACATGCACTGCT | -0.185
7 | TCTTTAACATGCACTGCTGGGA | -0.397
8 | TTCGACAGCATATAATTTGCAT | -0.0881
9 | TAATATTGTGCCTGAAGGCTGT | 0.0194
10 | TTCAAAGATCTTCTTTAACATG | -1.23
11 | TCAAAGATCTTCTTTAACATGC | -0.277
12 | ATAATTTGCATCCTCGTTCCAT | -0.172
13 | TTCTTTAACATGCACTGCTGGG | -0.734
14 | TTTTCCACCTTCAAAGATCTTC | -0.56
15 | TCGACAGCATATAATTTGCATC | -1.21
16 | TTTAACATGCACTGCTGGGAAT | -1.59
17 | TTAGGCTGACTTGATGTTCCTC | -0.162
18 | TTGCATCCTCGTTCCATGGGAG | 0.0526
19 | TGAAGTTTGATGATCTATGGAG | 0.139
20 | ATTCATATAAGCACATGTGTAG | -0.436
21 | TTTGCATCCTCGTTCCATGGGA | 0.226
22 | TAATTTGCATCCTCGTTCCATG | -0.581
23 | TTGAACCATGAATTGGAGTTTT | -1.17
24 | TCTTCTTTAACATGCACTGCTG | -0.6
25 | TAGGCTGACTTGATGTTCCTCT | 0.616
